# Source: ChEMBL document CHEMBL1201862, “PubChem BioAssay data set” (2004)
# The whole screen tested about 270,000 compounds, of which about 5,800 (2.1%) were called active. Roughly 16% stayed inconclusive and do not appear here. The rule behind the calls is not given here. The full list was thinned out, with actives kept by preference.
# Target: Microtubule-associated protein tau (Homo sapiens) (UniProt P10636)
# Assay: qHTS for Inhibitors of Tau Fibril Formation, Thioflavin T Binding. [Related pubchem assays: 596 ]
# Chain of Microtubule-associated protein tau (Homo sapiens) (P10636 whole entry): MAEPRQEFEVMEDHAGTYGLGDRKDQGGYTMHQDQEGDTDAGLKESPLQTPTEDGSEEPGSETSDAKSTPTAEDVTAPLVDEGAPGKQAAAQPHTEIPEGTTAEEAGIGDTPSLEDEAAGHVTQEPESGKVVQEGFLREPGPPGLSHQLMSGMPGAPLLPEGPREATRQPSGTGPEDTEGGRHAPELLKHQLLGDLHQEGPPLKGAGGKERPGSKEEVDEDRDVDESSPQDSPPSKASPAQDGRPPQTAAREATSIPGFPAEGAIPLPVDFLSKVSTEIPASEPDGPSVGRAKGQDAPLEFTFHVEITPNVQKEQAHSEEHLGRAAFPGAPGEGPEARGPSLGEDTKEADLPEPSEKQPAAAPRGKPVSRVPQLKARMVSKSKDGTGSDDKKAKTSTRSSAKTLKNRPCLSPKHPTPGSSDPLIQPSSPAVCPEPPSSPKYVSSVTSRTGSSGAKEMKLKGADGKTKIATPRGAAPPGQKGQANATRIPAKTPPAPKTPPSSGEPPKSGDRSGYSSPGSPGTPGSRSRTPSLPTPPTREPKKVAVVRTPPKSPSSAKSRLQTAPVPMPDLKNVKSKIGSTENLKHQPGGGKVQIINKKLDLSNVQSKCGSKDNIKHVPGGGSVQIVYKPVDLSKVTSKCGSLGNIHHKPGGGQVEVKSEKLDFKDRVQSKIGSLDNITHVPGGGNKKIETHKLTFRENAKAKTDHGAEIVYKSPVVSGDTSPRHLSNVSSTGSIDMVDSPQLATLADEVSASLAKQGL
row,Compound,Potency
1,Cl[Te]1(Cl)OCCO1,5.62 µM (active)
